The source made the active and inactive calls. The calls were made as follows: active = hit-call score of the fitted dose curve at least 0.9, where 1 is the maximum; inactive = score below 0.9.

Read-out in this assay: Monocyte Chemoattractant Protein-1 (MCP1), CCL2 (gene 6347)
In words: BSK_4H_MCP1: BioMAP Diversity Plus: 4H Assay for Monocyte Chemoattractant Protein-1 (MCP1) Biomarker Activity (AID 2283018). Conditions: primary human endothelial cells (HUVEC); actives raise or lower the signal. How it is done:
BSK_4H is a cell-based, multiplexed-readout assay that uses umbilical vein endothelium, a human vascular primary cell, with measurements taken at 24 hours after chemical dosing in a 96-well plate.BSK_4H_MCP1 is an assay component measured in the BSK_4H assay. It measures MCP-1 antibody related to regulation of gene expression using ELISA technology.Data from the assay component BSK_4H_MCP1 was analyzed into 1 assay endpoint. This assay endpoint, BSK_4H_MCP1, was analyzed with bidirectional fitting relative to DMSO as the negative control and baseline of activity. Using a type of binding reporter, gain or loss-of-signal activity can be used to understand changes in the signaling as they relate to the gene CCL2. Furthermore, this assay endpoint can be referred to as a primary readout, because this assay has produced multiple assay endpoints where this one serves a signaling function. To generalize the intended target to other relatable targets, this assay endpoint is annotated to the cytokine intended target family, where the subfamily is chemotactic factor.
The levels of cell surface (or secreted, indicated by the prefix "s") biomarker endpoints were measured by ELISA. Overt cytotoxicity to cells in confluent adherent cultures (all systems other than the BT system) was assessed by measuring total protein levels using sulforhodamine B (SRB) staining in parallel cultures at the time of biomarker measurements, indicated as SRB endpoints. For proliferation assays for adherent cell types, individual cell types are cultured at sub-confluence and relative cell numbers quantified by SRB staining at time points optimized for each system (48 h: 3C and CASM3C systems; 72 h: BT and HDF3CGF systems; 96 h: SAg system). SRB was performed by staining cells with 0.1% SRB after fixation with 10% TCA and reading wells at 560 nm.Viability and proliferation of PBMC (T cells) was quantified by Alamar Blue reduction for the SAg and BT systems. For PBMC viability (referred to as PBMC Cytotoxicity within the assay endpoint names), cells were plated (75,000/well in a 96-well plate) and then chemical samples added for 1 h before addition of activators, SEB and TSST-1 (20 ng/mL final concentration each). Cells were incubated for 90 h. Then, Alamar Blue (20 uL/well) (Invitrogen, Cat DAL1100) was added for 6 h, and the plates were read with a fluorescence microplate reader at 546/580 nm (excitation/emission). For PBMC proliferation, cells were plated and activated as above but incubated for only 16 h prior to addition of Alamar Blue. Plates were read after 6 h.
For the molecule `O=C(O)CC(O)C(=O)O` (stereo not given), the outcome was inactive.

On to `CC(C)CC(C)(O)C#CC(C)(O)CC(C)C` (stereo not given), for which the result was inactive.

In the case of `O=C(OC[C@H]1O[C@@H](OC(=O)c2cc(O)c(O)c(OC(=O)c3cc(O)c(O)c(O)c3)c2)[C@H](OC(=O)c2cc(O)c(O)c(OC(=O)c3cc(O)c(O)c(O)c3)c2)[C@@H](OC(=O)c2cc(O)c(O)c(OC(=O)c3cc(O)c(O)c(O)c3)c2)[C@@H]1OC(=O)c1cc(O)c(O)c(OC(=O)c2cc(O)c(O)c(O)c2)c1)c1cc(O)c(O)c(OC(=O)c2cc(O)c(O)c(O)c2)c1`, the concentration at half-maximal activity (AC50) was 6.1 µM (active).

In the case of `CCOCCO`, the outcome was inactive.

Consider `CCCCC(CC)COC(=O)c1ccc(C(=O)OCC(CC)CCCC)cc1` (stereo not given), for which the result was inactive.

`Cc1ccc(O)cc1`: the result was inactive.

`O=c1n(CC2CO2)c(=O)n(CC2CO2)c(=O)n1CC1CO1` (stereo not given): the outcome was inactive.

Regarding `CC[C@H](C)C(=O)O[C@H]1C[C@@H](C)C=C2C=C[C@H](C)[C@H](CC[C@@H]3C[C@@H](O)CC(=O)O3)[C@H]21`, the AC50 was 1.98 µM (active).

Turning to `Nc1nc2ncc(CNc3ccc(C(=O)N[C@@H](CCC(=O)O)C(=O)O)cc3)nc2c(=O)[nH]1`, the result was inactive.

For the molecule `Cn1c(=O)c2c(ncn2C)n(C)c1=O`, the result was inactive.

`CCOC(=O)COc1ccc2c(c1)CC(NCC(O)c1cccc(Cl)c1)CC2` (stereo not given): the AC50 was 28.2 µM (active).

`Cn1cnc([N+](=O)[O-])c1Sc1ncnc2nc[nH]c12`: the result was inactive.

For `Nc1ccc(Nc2ccccc2)cc1`, the result was inactive.

Turning to `CC/C(=C\C(=N/O)C(N)=O)C(C)[N+](=O)[O-]` (stereo not given), the result was inactive.

Regarding `NC(=O)NO`, the result was inactive.

Take `CCCCCCCCO`: the outcome was inactive.

For the molecule `C=CC(=C)CCC=C(C)C`, the outcome was inactive.

On to `Cc1ccc(C)c(O)c1`, for which the outcome was inactive.

As for `Nc1cccc(N)c1`, the outcome was inactive.

In the case of `On1ccccc1=S`, the AC50 is 30.8 µM (active).

Consider `O=C(O)c1cccc(Oc2ccccc2)c1`, for which the result was inactive.

With `Cc1ccc(N)cc1O`, the result was inactive.

On to `CCn1nc(Cc2ccccc2)cc1C1CCN(C[C@H]2C[C@H](N(C)[C@@H](C(=O)O)C(C)C)C[C@@H]2c2cccc(F)c2)CC1`, for which the outcome was inactive.

Take `C=CCCCCCCCCC(=O)O`: the result was inactive.

Consider `CC(C)=CCC/C(C)=C\CO`, for which the result was inactive.

Take `CCC(C)(C)C(=O)O[C@H]1C[C@@H](C)C=C2C=C[C@H](C)[C@H](CC[C@@H]3C[C@@H](O)CC(=O)O3)[C@H]21`: the AC50 was 0.392 µM (active).

Turning to `CCOCCOCCOCCO`, the outcome was inactive.

As to `O=C(NS(=O)(=O)/C=C/c1ccccc1)c1ccc(F)cc1Cl`, the outcome was inactive.

Take `CCc1cc(SCc2sc(-c3ccc(C(F)(F)F)cc3)nc2CN2CCN(c3ccc(OC)cc3)CC2)ccc1OCC(=O)O`: the half-maximal activity concentration (AC50) is 8.42 µM (active).

In the case of `CC[C@H]1CC[C@H](NCc2cc3c(cc2OC)[C@H]2C[C@H]2C(=O)N3C)[C@H](c2ccccc2)N1`, the outcome was inactive.

As to `COc1ccc(/C=C/S(=O)(=O)NC(=O)c2ccc(C)cc2Cl)cc1`, the outcome was inactive.

Consider `CCCCC(CC)COC(=O)CCCCCCCCC(=O)OCC(CC)CCCC` (stereo not given), for which the result was inactive.

Turning to `O=P(OC(CCl)CCl)(OC(CCl)CCl)OC(CCl)CCl`, the result was inactive.

As to `CCOC(=O)c1ccc(C2CCC(NC[C@H](O)COc3ccc(O)c(NS(C)(=O)=O)c3)CC2)cc1` (stereo not given in full), the result was inactive.

Take `CC(C)=CCCC(C)=CC=O`: the result was inactive.

In the case of `CC(=O)OCCC(C)C`, the outcome was inactive.

`O=C(O)CCN(C1(C(=O)NO)CCCC1)S(=O)(=O)c1ccc(Oc2ccc(F)cc2)cc1`: the outcome was inactive.

`CN(C)c1ccc(Cc2ccc(N(C)C)cc2)cc1`: the result was inactive.

`O=C1OC(=O)C2C3C=CC(C3)C12` (stereo not given): the result was inactive.

Regarding `Oc1ccc2c(c1)-c1ccccc1C2`, the result was inactive.

(Values after PubChem BioAssay (EPA / NIEHS).)
